This note sets out measurements from the supplement of paper PMC11026393.

The test has as its system H1299. As to the kind of experiment: difference in mean normalized H2B-mRuby nuclear fluorescence intensity relative to DMSO control (normalized intensity difference (DMSO = 0)); higher = stronger increase in transgene reporter fluorescence. The conditions noted are these: 24 h. How it is done: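 Cancer cell lines stably expressing H2B-mRuby2 from a lentiviral PGK promoter were treated with each drug for 24 h and imaged on a Leica DMI8 (ex 541-551 / em 565-605 nm). Nuclei were segmented in CellProfiler. The value is the difference in mean per-nucleus normalized H2B-mRuby intensity versus DMSO-treated cells (about 3 repeats x 4 fields). Doxorubicin is itself fluorescent. Dasatinib is in nM.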

Turning to `O=C(/C=C/c1cccc(S(=O)(=O)Nc2ccccc2)c1)NO` (concentration unit: uM), the difference worked out at 0.186 (concentration: 0.25); 0.231 (concentration: 0.5); 0.491 (concentration: 1); 0.854 (concentration: 2.5); 1.19 (concentration: 5).
Consider `COc1cc2ncnc(Nc3ccc(F)c(Cl)c3)c2cc1OCCCN1CCOCC1` (concentration unit: uM), for which the difference is -0.0187 (concentration: 1); 0.0302 (concentration: 2.5); -0.00342 (concentration: 5); 0.0329 (concentration: 10); 0.0679 (concentration: 20).
Consider `Cn1ncnc1[C@H]1c2n[nH]c(=O)c3cc(F)cc(c23)N[C@@H]1c1ccc(F)cc1` (concentration unit: uM), for which the difference was 0.0403 (concentration: 1); -0.0275 (concentration: 2.5); 0.00616 (concentration: 5); 0.00511 (concentration: 10); 0.0863 (concentration: 25).
Regarding `CNC(=O)c1cc(Oc2ccc(NC(=O)Nc3ccc(Cl)c(C(F)(F)F)c3)cc2)ccn1` (concentration unit: uM), the difference is 0.0342 (concentration: 1); -0.0184 (concentration: 2.5); -0.0837 (concentration: 5); -0.0051 (concentration: 10); -0.155 (concentration: 25).
Take `Nc1ncn([C@@H]2O[C@H](CO)[C@@H](O)[C@H]2O)c(=O)n1` (concentration unit: uM): the difference was determined as 0.0691 (concentration: 1); 0.0657 (concentration: 2.5); 0.123 (concentration: 5); 0.125 (concentration: 10); 0.109 (concentration: 20).
Regarding `CO[C@H]1C[C@@H]2CC[C@@H](C)[C@@](O)(O2)C(=O)C(=O)N2CCCC[C@H]2C(=O)O[C@H]([C@H](C)C[C@@H]2CC[C@@H](O)[C@H](OC)C2)CC(=O)[C@H](C)/C=C(\C)[C@@H](O)[C@@H](OC)C(=O)[C@H](C)C[C@H](C)/C=C/C=C/C=C/1C` (concentration unit: nM), the difference (concentration: 2.5) was -0.0109; the difference (concentration: 10) was 0.177; the difference (concentration: 25) amounted to 0.0761; the difference (concentration: 50) was 0.0674; the difference (concentration: 250) is 0.0406.
As to `CC(=O)O[C@H]1C(=O)[C@@]2(C)[C@H]([C@H](OC(=O)c3ccccc3)[C@]3(O)C[C@H](OC(=O)[C@H](O)[C@@H](NC(=O)c4ccccc4)c4ccccc4)C(C)=C1C3(C)C)[C@]1(OC(C)=O)CO[C@@H]1C[C@@H]2O` (concentration unit: nM), the difference was -0.0339 (concentration: 10); -0.0112 (concentration: 25); 0.134 (concentration: 50); 0.374 (concentration: 100); 0.566 (concentration: 1000).
With `COC(=O)c1ccc([C@H]2c3[nH]c4ccccc4c3C[C@H](C(=O)OC)N2C(=O)CCl)cc1` (concentration unit: nM), the difference was determined as 0.0419 (concentration: 25); 0.0844 (concentration: 100); 0.00407 (concentration: 250); 0.231 (concentration: 500); 0.121 (concentration: 1000).
